Measured values taken from PubChem BioAssay AID687038 (Broad Institute, 2013).
Active and inactive are the calls of the source.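 How the source made its calls: active means curve showing a falling signal whose half-maximal concentration is at most twice the top valid dose; inconclusive means flat curve with a moderate drop, or an unreliable fit; inactive means the rest.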

Assay: endogenous miR-21 quantity in Huh7 cells – cell-based, RT-qPCR, dry powder, selectivity assay for miR-122 inhibitor project, dose response (AID 687038)
Details: Huh7 miR-21 levels, qRT-PCR, 48 h; series mostly up to 35 µM

outcome, inactive:
CN1C(=O)c2cc(NC(=O)c3cccc(F)c3)ccc2OC[C@@H]2O[C@H](CC(=O)O)CC[C@@H]21, CN1C(=O)c2cc(NC(=O)c3cccc(F)c3)ccc2OC[C@H]2O[C@H](CC(=O)O)CC[C@@H]21, CCOC(=O)N1CCC(NC(=O)c2ccc3nc(N4CCC(C)CC4)sc3c2)CC1, Nc1ccc(Oc2ccc(Cl)cc2)cc1, C[C@@H]1CN([C@@H](C)CO)S(=O)(=O)c2ccc(C#Cc3ccncc3)cc2O[C@H]1CN(C)C(=O)C1CCOCC1, C/C=C/c1cnc2c(c1)C(=O)N([C@@H](C)CO)C[C@H](C)[C@H](CN(C)S(=O)(=O)c1ccc(OC)cc1)O2, CO[C@@H]1CN(C)C(=O)c2cc(NS(=O)(=O)c3ccc(Oc4ccccc4)cc3)ccc2OC[C@H](C)NC[C@@H]1C, Cn1c(=O)c(=O)n(C)c2cc(S(=O)(=O)N3CCOCC3)ccc21, CN(C)CCN1C(=O)c2cccc3cc(N)cc(c23)C1=O, COCC(=O)N(C)C[C@H]1Oc2cc(-c3ccccc3F)ccc2S(=O)(=O)N([C@@H](C)CO)C[C@H]1C, C[C@H](CO)N1C[C@H](C)[C@H](CN(C)C(=O)C2CCOCC2)Oc2cc(C#Cc3ccncc3)ccc2S1(=O)=O, CO[C@@H]1CN(C)C(=O)c2cc(NC(=O)c3ccc4c(c3)OCO4)ccc2OC[C@H](C)NC[C@@H]1C, CN1C(=O)c2cc(NC(=O)c3cccc(F)c3)ccc2OC[C@@H]2O[C@@H](CC(=O)O)CC[C@H]21, C[C@@H]1CN([C@H](C)CO)S(=O)(=O)c2ccc(C#Cc3ccncc3)cc2O[C@@H]1CN(C)C(=O)C1CCOCC1, C[C@H]1CN([C@@H](C)CO)C(=O)c2cc(-c3ccc(C#N)cc3)cnc2O[C@H]1CN(C)C(=O)c1ccccc1, COc1cccc(C(=O)Nc2ccc3c(c2)C(=O)N(C)C[C@@H](OC)[C@@H](C)CN[C@@H](C)CO3)c1, CNC[C@@H]1Oc2cc(C#CC3CCCCC3)ccc2S(=O)(=O)N([C@@H](C)CO)C[C@@H]1C, C[C@H]1CN([C@@H](C)CO)C(=O)c2cc(-c3ccc(C#N)cc3)cnc2O[C@H]1CN(C)C(=O)Nc1ccc(C(F)(F)F)cc1, COc1ccc(-c2cnc3c(c2)C(=O)N([C@@H](C)CO)C[C@H](C)[C@H](CN(C)S(=O)(=O)c2ccc(OC)cc2)O3)cc1
